Screening results deposited in PubChem by several laboratories.
NOD2 RIPK2 PPI – inhibitors of human NOD2-RIPK2 interaction | O43353 | CHO BLA complementation NOD2-RIPK2, CCF4 ratio | inhibition, % at 4.98 µM | actives 0.38% (n = 360,000) | AID 624267; in the data active means inhibition above about 21%;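 further: 0% = vehicle only and 100% = reference blocker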
NPR1 activator – GC-A (human) enzyme activation. P16066. HEK293 GC-A cells, cGMP TR-FRET, EC30 ANP; 0% at EC30 ANP, 100% saturating ANP. activation, % at 10 µM. actives 0.14% (n = 370,000); in the data active means activation above about 40%
Target sequence (P16066 whole entry, looked up): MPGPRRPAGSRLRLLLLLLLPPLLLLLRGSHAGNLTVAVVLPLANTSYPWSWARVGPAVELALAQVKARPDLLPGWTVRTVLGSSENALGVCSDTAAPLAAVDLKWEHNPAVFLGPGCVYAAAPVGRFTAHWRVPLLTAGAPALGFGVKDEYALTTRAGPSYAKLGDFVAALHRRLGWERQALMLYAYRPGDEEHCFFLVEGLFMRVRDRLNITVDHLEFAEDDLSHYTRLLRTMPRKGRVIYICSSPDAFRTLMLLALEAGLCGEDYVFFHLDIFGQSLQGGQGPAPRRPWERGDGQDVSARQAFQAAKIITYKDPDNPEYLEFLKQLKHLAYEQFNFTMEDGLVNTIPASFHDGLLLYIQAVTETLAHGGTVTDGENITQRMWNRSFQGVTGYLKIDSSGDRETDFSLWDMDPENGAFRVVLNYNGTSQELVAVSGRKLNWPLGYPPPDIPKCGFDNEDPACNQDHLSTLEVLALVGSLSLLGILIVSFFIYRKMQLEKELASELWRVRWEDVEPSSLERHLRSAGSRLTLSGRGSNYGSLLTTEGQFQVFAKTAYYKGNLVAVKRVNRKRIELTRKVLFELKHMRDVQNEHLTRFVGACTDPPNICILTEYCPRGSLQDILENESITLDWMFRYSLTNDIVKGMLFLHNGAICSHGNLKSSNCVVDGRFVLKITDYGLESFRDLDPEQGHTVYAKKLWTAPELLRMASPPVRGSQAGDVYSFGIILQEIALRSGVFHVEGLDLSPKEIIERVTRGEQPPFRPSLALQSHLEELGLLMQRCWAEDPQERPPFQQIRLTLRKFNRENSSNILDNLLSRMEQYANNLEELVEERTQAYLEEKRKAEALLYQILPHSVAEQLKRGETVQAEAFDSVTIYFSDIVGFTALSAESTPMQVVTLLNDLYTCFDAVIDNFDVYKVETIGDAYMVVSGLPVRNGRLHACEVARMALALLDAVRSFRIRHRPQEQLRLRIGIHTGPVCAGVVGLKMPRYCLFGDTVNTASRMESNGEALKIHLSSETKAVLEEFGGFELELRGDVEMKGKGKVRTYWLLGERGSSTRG
Neddylation inh – blocks human cullin neddylation. TR-FRET cullin neddylation, biochemical. inhibition, % at 25 µM. actives 0.58% (n = 360,000); in the data active means inhibition above about 36%
TLR9-MyD88 block – TLR9-MyD88 interaction inhibition; inhibition, % at 4.98 µM; actives 0.21% (n = 340,000); CHO BLA complementation TLR9-MyD88, CCF4 FRET ratio; AID 504734; Q9NR96+Q99836;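 active means inhibition above the mean over all tested compounds plus 3 SD, cut at about 21% in these data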;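 further: 0% = DMSO only wells and 100% = clavulanate BLA inhibitor control wells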
NPR2 activator – GC-B (human) receptor activation; P20594; activation, % at 10 µM; actives 0.11% (n = 370,000); HEK293-GC-B cells, CNP EC30, cGMP TR-FRET; 0% at EC30 CNP, 100% saturating CNP;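 active means activation at 10 µM reaching about 35% in either raw or pattern-adjusted values, limit read from the data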
TLR4 MyD88 comp – inhibitors of human TLR4-MyD88 binding. inhibition, % at 8.4 µM. O00206+Q99836. AID 861. HeLa CL3-4 TLR4/MyD88 BLA complementation, FRET ratio. actives 0.18% (n = 200,000); in the data active means inhibition above about 25%;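 further: 0% = vehicle and 100% = reference inhibitor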
Neddyl inh conf – cullin neddylation inhibition, confirmation; actives 13% (n = 1,800); shares compounds with Neddylation inh; calls only at 25 µM; TR-FRET cullin neddylation biochemical assay; in the data active means inhibition above about 40%;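 further: neddylation substrate is the cullin 1 ring ligase complex with SKP2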
* marks the source's active call; other numbers are inactive results; i = inactive; nt = no result shown; + = active, no number. Most compounds without a hit are left out; they make up all but 1.2% or so of the library.

SMILES	NOD2 RIPK2 PPI	NPR1 activator	Neddylation inh	TLR9-MyD88 block	NPR2 activator	TLR4 MyD88 comp	Neddyl inh conf
O=C(c1c(F)cccc1F)N1CCC(Oc2cccnc2)CC1	nt	-0.6	nt	nt	0.8	nt	nt
COC(=O)c1ccc2nc(-c3ccc(C)cc3)c(Cc3ccccc3)n2c1	nt	27.1	nt	nt	39.1*	nt	nt
O=C(/C=C/c1cn(CC(O)CN2CCCCC2)c2ccccc12)c1ccccc1 (configuration not stated)	11.8	-7.8	9.3	6.0	-13.8	nt	nt
N#Cc1ccc(-c2ccc(OCC(=O)Nc3cccnc3)cc2)cc1	-2.3	8.9	37.9*	-6.6	-1.4	nt	i
CCc1ccccc1NC(=O)NNC(=O)c1ccc2ccccc2c1O	-5.2	-2.3	38.0*	2.7	0.6	nt	i
O=S(=O)(c1cccs1)N1CN(Cc2ccccc2)c2nc3ccccc3nc21	3.9	6.0	40.8*	2.5	-4.9	11.5	i
O=c1c2ccccc2n(Cc2ccno2)n1[C@@H](Cc1ccccc1)Cn1cc(C2CCCC2)nn1	nt	-8.1	nt	nt	-7.0	nt	nt
NCCCCc1ccc2ccc3cccc4ccc1c2c34	-0.9	8.3	51.5*	-2.5	-9.5	nt	i
CCOC(=O)c1[nH]c(C)c(C(=O)NC2CCCCCC2)c1C	4.7	3.2	-7.1	-7.1	2.2	-4.6	nt
CC(C)(C)NC(=O)C(c1cc2ccccc2o1)n1c(=O)c(-c2ccco2)nc2ccccc21 (configuration not stated)	3.5	-10.4	10.4	nt	-3.8	nt	nt
N#Cc1c2c(c(Nc3ccccc3)n3c1nc1ccccc13)CCC2	-8.4	54.0*	nt	9.1	8.3	-6.8	nt
CC(C)CN1C(=O)C[C@@]2(C(=O)N(C)c3ccc(NC(=O)c4cc(F)ccc4F)cc32)C1c1ccccc1 (some centres not stated)	nt	-0.4	nt	nt	-3.5	nt	nt
O=C(C[C@@H]1C=C[C@H](NC(=O)Cc2ccccn2)[C@@H](CO)O1)NCCc1ccccc1	-11.2	1.4	4.1	nt	13.8	nt	nt
Cc1ccccc1OCC(=O)Nc1sc(C(=O)Nc2cccc(C)c2C)c(C)c1C#N	-3.6	55.8*	i	-2.5	-8.8	11.9	nt
O=C(Nc1ccccc1)c1cn2ccccc2n1	1.2	5.2	3.3	6.4	-1.2	nt	nt
COC(=O)[C@]12C[C@H](CC(=O)N3CCN(C(=O)c4ccco4)CC3)C(=O)N(Cc3ccc(Cl)cc3Cl)C1=C[C@H](C1CCCC1)O[C@@H]2C	nt	-23.7	nt	nt	-18.5	nt	nt
COc1ccc2c(c1)c1ncn(CCN3CCCC3)c(=O)c1n2C	-10.2	0.2	nt	7.7	-2.6	1.0	nt
Cc1ccc(Cc2c(-c3cccc(Cl)c3)nc3c(C)cc(Br)cn23)cc1	-9.7	5.5	-437.5	nt	5.1	nt	nt
COC(=O)C1CN(Cc2ccc(F)cc2)CCS(=O)(=O)N1Cc1ccc(C)cc1 (configuration not stated)	nt	-4.0	nt	nt	-9.0	nt	nt
COc1ccc(-c2nc3ccc(C(=O)NCCCN4CCOCC4)cc3nc2-c2ccc(OC)cc2)cc1	10.8	13.8	45.6*	-4.5	1.4	nt	i
Cc1nc(C(=O)N/N=C/c2[nH]ncc2Br)cs1	4.1	1.2	42.1*	14.0	-6.6	nt	i
CC(C)C[C@H]1COc2cccc(N3CCSCC3)c2S(=O)(=O)N1C	nt	-1.8	nt	nt	-6.0	nt	nt
O=C(NNC(=O)C1C2CCCCC21)c1coc(=O)c(Br)c1 (configuration not stated)	-3.5	-2.7	38.6*	12.2	2.7	nt	i
COc1cccc(CNc2ccc3[nH]c(=O)[nH]c3c2)c1OCc1ccc(F)cc1	1.9	-9.7	43.4*	-6.7	-4.5	nt	i
CC(C)(C)Cc1c(-c2ccc(F)cc2)nc2ccc(Br)cn12	-3.0	26.1	-14.9	0.1	-5.1	nt	nt
SMILES	NOD2 RIPK2 PPI	NPR1 activator	Neddylation inh	TLR9-MyD88 block	NPR2 activator	TLR4 MyD88 comp	Neddyl inh conf
CCCCCC(=O)NC1CCCCN(Cc2cccc(Cl)c2)C1=O (configuration not stated)	nt	1.2	nt	nt	2.4	nt	nt
O=c1c(-c2ccccc2)nc2ccccc2n1C(c1ccccn1)c1nc2ccccc2[nH]1 (configuration not stated)	-2.0	-4.0	40.6*	nt	-2.9	nt	i
O=C1NC(=O)C2(CCc3ccccc32)N1 (configuration not stated)	5.7	-5.8	-1.7	-4.9	-7.3	-3.1	nt
Cc1nc2ccccc2c(=O)n1CCCN1CCOCC1	3.6	1.0	43.3*	13.6	2.7	nt	i
CSc1ccc(/C=N/NC(=O)c2sccc2C)cc1	-10.8	-0.1	37.8*	1.2	-2.7	-7.2	i
CC(C)(C)NC(=O)CN(C(=O)c1snc(C(=O)NC2CCCCC2)c1N)c1ccccc1F	-6.3	2.1	39.0*	-2.5	-3.7	nt	i
C=CCNc1nnnc2c1sc1nc(N3CCOCC3)c3c(c12)CCCC3	-2.4	50.0*	5.2	1.4	58.4*	nt	nt
Nc1nc2c(ncn2[C@@H]2O[C@H](C(=O)N[C@H](Cc3ccccc3)C(=O)NCc3ccc4c(c3)OCO4)[C@@H](O)[C@H]2O)c(=O)[nH]1	nt	31.5	nt	nt	37.5*	nt	nt
COCCNC(=O)c1ccc2c3n(nc2c1)-c1ccc(C)cc1CO3	-8.8	7.2	51.7*	-3.0	4.9	nt	nt
CCCN(CCC)CC(O)Cn1cc(/C=C/C(=O)c2ccccc2)c2ccccc21 (configuration not stated)	11.7	-6.7	11.8	2.1	-4.0	8.6	nt
CCN(CC)c1ccc(/C=N/NC(=O)Nc2ccccc2)cc1	-10.0	-6.5	39.0	-16.0	-3.8	-15.3	nt
CSCC[C@H](NC(=O)[C@H](Cc1ccccc1)n1c(=O)[nH]c2ccccc2c1=O)C(=O)N1CCC[C@H]1C(=O)O	1.5	5.8	0.4	-8.1	83.3*	nt	nt
CC(=O)OCCc1c2ccccc2c(CCCN(C)C)c2ccccc12	-6.5	-0.9	35.8*	-17.9	1.3	nt	nt
COc1cccc(-c2cnc3c(NC(C)=O)cc(-c4ccc(S(C)(=O)=O)cc4)cn23)c1	-4.2	13.0	12.4	nt	5.3	nt	nt
Cc1ccc(C)c(C(=O)Cn2ncc(Cl)c(Cl)c2=O)c1	20.7	22.3	-349.0	14.1	26.7	19.8	nt
Cc1cc(C(=O)OCC(=O)c2ccc3c(c2)OCCO3)c(C)o1	-4.8	-1.2	-5.7	6.2	1.8	5.1	nt
CC(C)c1ccc(C2NC(=S)NC3=C2C(=O)CC(C)(C)C3)cc1 (configuration not stated)	3.7	42.6*	-218.3	-10.9	2.2	7.9	nt
CCc1cc(=O)oc2cc(OCC=C(C)C)ccc12	-12.5	-3.9	32.7	-6.4	-1.4	-11.4	nt
CSc1nnc(-c2cc3c(s2)-c2ccccc2CC3)o1	4.0	-3.1	nt	-4.3	-18.4	-19.4	nt
Cc1cc(O)c(C2=Nc3ccccc3SC(c3ccc(Cl)cc3)C2)c(=O)o1 (configuration not stated)	-2.2	-9.4	3.1	4.5	-5.9	5.1	nt
